Assay outcomes deposited in PubChem by Sanford-Burnham Center for Chemical Genomics.
Rows were chosen to be rich in hits. Some 4% of all compounds tested hit in one or more screens of this group.
TROY NFkB inh – TROY signaling inhibition | Q293 LMP1-TROYcd NF-kB luciferase reporter, 4 h | inhibition, % at 10 µM | 360,000 tested, 0.98% active | AID 1347056;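 active = compounds whose plate-normalised and pattern-corrected inhibition of the luciferase reporter signal at the single screening dose is 50% or more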
TWEAK-Fn14 inh – TWEAK-Fn14 signaling inhibition; TWEAK-stimulated Fn14 reporter cells, luciferase luminescence, 8 h; inhibition, % at 10 µM; 360,000 tested, 2% active; in the data active = inhibition above about 50%
Peg3 prom inh – inhibitors of Peg3 promoter. 360,000 tested, 1.7% active. HeLa PEG-Prom luciferase reporter, luminescence, overnight. AID 588405. inhibition, % at 20 µM;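 active = inhibition of at least 50% at 20 µM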
KKLEB tox – counter-screen for CF NF-kB inhibitors: cytotoxicity | KKLEB CF airway cells viability, ATPlite luminescence, overnight; active compounds read low; cells stimulated with P. aeruginosa culture filtrate | activity change (cytotoxicity), % at 5 µM | 360,000 tested, 0.36% active;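 active = corrected activity change at or below -50% at 5 µM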
CF NFkB block – cystic fibrosis NF-kB activation inhibition; KKLEB NF-kB-GFP reporter, PAF-induced, GFP fluorescence overnight; inhibition, % at 5 µM; 360,000 tested, 0.86% active; AID 588850;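 active = at least 50% inhibition at 5 µM, scaled per plate between neutral and stimulator controls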;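 note: PAF is a Pseudomonas aeruginosa culture filtrate used as stimulus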
HIF-2a block – inhibitors of HIF-2a. 786-0 RCC cells HIF-2a reporter, luciferase luminescence, overnight. inhibition, % at 18.8 µM. 360,000 tested, 0.72% active. AID 624352;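 active = inhibition of the luminescence signal of 40% or more relative to plate controls, in a single-dose primary screen at 18.75 µM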
CF NFkB conf – CF NF-kB inhibition confirmation, single concentration. 1,300 tested, 64% active. KKLEB CF airway cells, PAF-induced NF-kB-GFP fluorescence, overnight. inhibition, % at 5 µM. AID 602472. shares compounds with CF NFkB block; in the data active = inhibition above about 40%;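 note: stimulus PAF is a Pseudomonas aeruginosa filtrate and not platelet activating factor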
Of the large screens only hits and unclear results are named; the others gave an inactive call (follow-up assays come after a bar, where shown).

CC1CCN(CC2C(=O)O[C@@H]3C[C@@]4(C)CCC[C@H](C)C4=C[C@H]23)CC(C)(C)C1 (some centres undefined)	TWEAK-Fn14 inh 55.1, CF NFkB block 83.5 | CF NFkB conf inactive
COc1ccc(NS(=O)(=O)c2cccc(C(=O)O)c2)cc1S(=O)(=O)N1CCOCC1	none
CCN(CC)c1ccc(C(NC(=O)C(C)C)c2ccc3cccnc3c2O)cc1 (centres undefined)	none
O=C(O)C(Cc1ccccc1[N+](=O)[O-])N1C(=O)c2ccccc2C1=O (centres undefined)	none
CCN(CC)CCN(C(=O)CCS(=O)(=O)c1ccccc1)c1nc2c(C)cc(C)cc2s1	Peg3 prom inh 57.5, CF NFkB block 73.4 | CF NFkB conf 69.8
CS(=O)(=O)c1ncc(Cl)c(C(=O)Nc2ccc(N3CCOCC3)cc2)n1	Peg3 prom inh 104.3, CF NFkB block 91.5 | CF NFkB conf 78.8
Cc1cc(C)c(NC(=O)CNC(=O)COC(=O)CN2C(=O)NC3(CCCC3)C2=O)c(C)c1	none
COc1cc([N+](=O)[O-])ccc1NC(=O)NCC1CCN(Cc2ccc(Cl)cc2)CC1	none
Cc1ccc2nc(-c3ccc4c(c3)NC(=O)CO4)cn2c1	none
CCC(C)c1ccccc1OCC(=O)NN1C(=O)c2ccccc2C1=O (centres undefined)	none
O=[N+]([O-])c1ccc(-c2nn(-c3ccccc3)cc2/C=N/n2c(-c3cccs3)n[nH]c2=S)cc1	CF NFkB block 55.6 | CF NFkB conf inactive
CS(=O)(=O)n1nc(OC(=O)c2cc(Br)ccc2Cl)cc1N	none
CN(C)C(=O)CSc1ncnc2scc(-c3ccccc3)c12	none
COc1ccc([C@]2(C(C)C)ON(c3ccccc3C(F)(F)F)C2=O)cc1	Peg3 prom inh 66.2, CF NFkB block 58.3 | CF NFkB conf 51.7
CC1CC2C3CCC4=CC(=O)C=CC4(C)[C@@]3(Cl)C(O)CC2(C)C1(O)C(=O)CO (some centres undefined)	CF NFkB block 66.5 | CF NFkB conf inactive
Cc1ccc(C(=O)c2cc([N+](=O)[O-])ccc2N2CCCCC2)c(C)c1	CF NFkB block 63.0 | CF NFkB conf 83.2
O=C1C=C(c2ccc(Cl)c(C(F)(F)F)c2)C[C@@H](c2ccc3c(c2)OCO3)C1	none
CC(=O)O[C@@H]1C[C@@]2(C)[C@@H](CC[C@H]2[C@@H](C)/C=C\CC(C)C)C2=C[C@@H](O)[C@@]3(O)C[C@@H](O)[C@H](O)C[C@]3(CO)[C@]21O	none
CCOC(=O)CNc1nc(Cl)nc(Nc2ccc(Cl)cc2)n1	none
Fc1cccc(Cc2c(-c3ccco3)nc3ccc(Br)cn23)c1	CF NFkB block 52.0 | CF NFkB conf inactive
CCCOc1c(Br)cc(C(=O)OCc2cc(=O)n3ccsc3n2)cc1OC	CF NFkB block 57.6 | CF NFkB conf inactive
CCCCNC(=O)c1nc(C2CCN(S(=O)(=O)c3cccc(C(F)(F)F)c3)CC2)oc1-c1cccc(C(F)(F)F)c1	none
Cc1nc2c(O)c3c(c(O)c2nc1C)C1C=CC3CC1	Peg3 prom inh 92.7, CF NFkB block 83.0 | CF NFkB conf 85.4
CCCCN(C)C(=O)c1ccc(Nc2nc(C(N)Cc3ccc(C(F)(F)F)cc3)cs2)nc1 (centres undefined)	Peg3 prom inh 96.4, CF NFkB block 50.9 | CF NFkB conf inactive
Cc1ccc(C2CC(c3ccccc3)=NN2c2ccc(S(N)(=O)=O)cc2)cc1 (centres undefined)	none
COc1ccc(Cl)cc1NC(=O)c1nnn(CC(=O)Nc2ccc(OC)c(OC)c2)c1N	CF NFkB block 50.3 | CF NFkB conf inactive
COCCNc1nnnc2c1sc1nc(N3CCOCC3)c3c(c12)CC(C)(C)OC3	none
COc1ccccc1C(NC(C)=O)c1cc(Cl)c2cccnc2c1O (centres undefined)	none
C=CCN1c2ccccc2Sc2cnccc21	TWEAK-Fn14 inh 55.7, CF NFkB block 79.6 | CF NFkB conf 90.8
COc1ccc(NC(=O)C2c3ccccc3OCC(=O)N2CCc2ccccc2)cc1 (centres undefined)	none (no result: Peg3 prom inh, KKLEB tox, CF NFkB block)
Cc1cc(/C=C(\C#N)C(=O)Nc2ccc(Cl)cc2)c(C)n1-c1ccc(N2CCOCC2)c([N+](=O)[O-])c1	none
Cc1ccc(-c2c3c(nc4sc(C(N)=O)c(N)c24)CCC3)cc1	none
COc1ccc(CN2C(=NC(=O)CCc3ccccc3)SC3CS(=O)(=O)CC32)cc1 (centres undefined)	none
O=C1NCCc2c1[nH]c1c(Cl)ccc(Cl)c21	CF NFkB block 55.6 | CF NFkB conf 70.9
COC(=O)c1ccc2nc(-c3ccco3)c(Cc3ccccc3)n2c1	CF NFkB block 53.9 | CF NFkB conf inactive
Cc1c(Cl)ccc2sc(NC(=O)c3ccco3)nc12	none
O=C(Nc1ccc2oc(-c3ccncc3)nc2c1)c1ccc2c(c1)OCCO2	none
Cc1cccc2sc(N(CCCN(C)C)C(=O)c3ccc(S(=O)(=O)N4CCc5ccccc5C4)cc3)nc12	none
COc1cccc(CNC(=O)[C@@H]2CCCN2C(=O)[C@@H]2CCCN2C(=O)c2cccs2)c1	none (no result: Peg3 prom inh, KKLEB tox, CF NFkB block)
O=C(NCCN1CCN(C(=O)c2cccc(OC(F)F)c2)CC1)c1cccc(OC(F)F)c1	none
CCOc1ccccc1NC(=S)Nc1ccc2cn[nH]c2c1	CF NFkB block 57.6 | CF NFkB conf 66.6
COc1ccccc1[C@]1(C)ON(c2ccccc2C(F)(F)F)C1=O	Peg3 prom inh 81.9, CF NFkB block 55.5 | CF NFkB conf 70.2
COc1cc([C@@H]2Oc3cc(C4Oc5cc(O)cc(O)c5C(=O)[C@H]4O)ccc3O[C@H]2CO)ccc1O (some centres undefined)	CF NFkB block 50.9 | CF NFkB conf inactive
O=c1[nH]c(C2CCN(S(=O)(=O)c3ccc4c(c3)OCCO4)CC2)nc2c1nnn2Cc1c(F)cccc1Cl	TWEAK-Fn14 inh 54.8, Peg3 prom inh 55.6, CF NFkB block 68.1 | CF NFkB conf 81.6
Nc1cccc2c1C(=O)N(C(=O)/C=C/c1ccc(F)cc1)C2=O	TWEAK-Fn14 inh 83.9, Peg3 prom inh 102.2, CF NFkB block 64.6 | CF NFkB conf inactive
COc1cccc(NC(=O)Cn2nnc(C(=O)Nc3cc(Cl)ccc3OC)c2N)c1	CF NFkB block 55.7 | CF NFkB conf inactive
COc1ccc(NC(=O)c2nc(S(=O)(=O)Cc3cccc(C)c3)ncc2Cl)c(OC)c1	TROY NFkB inh 54.4, Peg3 prom inh 108.0, CF NFkB block 93.0 | CF NFkB conf 52.4
Cc1ccc(-c2cc(C(=O)N(C)Cc3cnn(C)c3C)c3cc(Br)ccc3n2)cc1	CF NFkB block 66.9 | CF NFkB conf 58.1
CCN1C(=O)[C@H]2[C@@H](c3ccc(-c4cc(C(C)=O)cs4)cc3)N3CCCC[C@@]3(C(=O)OC)[C@H]2C1=O	none
CCn1cc(C(=O)NC(C)C23CC4CC(CC(C4)C2)C3)cn1 (centres undefined)	none
Cc1ccccc1NC(=O)N(O)C1(C#N)CCCCC1	none
CCCCN(C(=O)c1ccc(N(C)S(=O)(=O)c2ccc(C)cc2)cc1)c1c(N)n(CC(C)C)c(=O)[nH]c1=O	none
CCCN(CC)c1ncnc2[nH]ncc12	TWEAK-Fn14 inh 66.7, CF NFkB block 81.3 | CF NFkB conf 63.5
CC(=O)Nc1ccc(NC(=O)COC(=O)c2c3c(nc4ccccc24)CCN(Cc2ccccc2)C3)cc1	CF NFkB block 56.8 | CF NFkB conf 72.1
